Results: PubChem BioAssay AID2284181 (EPA ToxCast)
Inconclusive results are not listed. The source made the active and inactive calls. How the source made its calls: active means hit-call score of the fitted dose curve at least 0.9, where 1 is the maximum; inconclusive means response in the unintended direction; inactive means score below 0.9.

biological target: human Serotonin Receptor 5-HT1A, HTR1A (gene 3350) (UniProt P08908); test: ERF_FR_GPCR_hHTR1A: Eurofins (ERF) G Protein-Coupled Receptor (GPCR) Radioligand Binding LeadHunter Assay for human Serotonin Receptor 5-HT1A Agonism, conducted at France lab site
Experimental: ERF_FR_GPCR_hHTR1A is a biochemical, single-readout assay that uses extracted gene-proteins in a cell-free assay. Measurements were taken 1 hour after chemical dosing in a 96-well plate. See 5-HT1A Human Serotonin GPCR Binding (Agonist Radioligand) Assay, Cerep.ERF_FR_GPCR_hHTR1A is an assay component calculated from the ERF_FR_GPCR_hHTR1A assay. It is designed to measure radioligand binding using a type of binding reporter as detected by scintillation counting with radiometry technology.Data from the assay component ERF_FR_GPCR_hHTR1A was analyzed at the assay endpoint, ERF_FR_GPCR_hHTR1A, in the positive analysis fitting direction relative to DMSO as the negative control and baseline of activity. Using a type of binding reporter, gain-of-signal activity can be used to understand changes in binding as they relate to gene HTR1A. To generalize the intended target to other relatable targets, this assay endpoint is annotated to the gpcr intended target family, where the subfamily is serotonin.
Human cells are incubated for 60 minutes at room temprature with [3H]8-OH-DPAT ligand (0.5 nM) and 8-OH-DPAT as control inhibitor. Test Sample Requirements: Minimum for 1) Screen: 60 ul of 10 mM stock -OR- 1 mg (pre-weighed) for 10 uM final testing. 2) Dose Response: 90 ul of 10 mM stock -OR- 1 mg (pre-weighed) for a top concentration at 10 uM.

human Serotonin Receptor 5-HT1A, HTR1A (gene 3350), sequence (P08908 whole entry, looked up): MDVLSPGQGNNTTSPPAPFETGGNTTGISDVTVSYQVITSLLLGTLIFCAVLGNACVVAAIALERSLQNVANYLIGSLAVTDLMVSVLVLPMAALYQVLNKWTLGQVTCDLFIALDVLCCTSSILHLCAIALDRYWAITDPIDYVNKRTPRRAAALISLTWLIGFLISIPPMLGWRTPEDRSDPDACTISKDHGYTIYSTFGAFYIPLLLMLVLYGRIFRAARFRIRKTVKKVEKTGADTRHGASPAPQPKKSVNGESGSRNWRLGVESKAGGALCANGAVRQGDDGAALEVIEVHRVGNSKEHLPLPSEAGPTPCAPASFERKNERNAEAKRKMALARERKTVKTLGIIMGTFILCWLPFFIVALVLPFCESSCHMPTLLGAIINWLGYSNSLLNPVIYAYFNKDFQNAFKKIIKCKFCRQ

Row | Structure (SMILES) | outcome | AC50
1 | O=C(/C=C/c1ccc(O)cc1)CC(=O)/C=C/c1ccc(O)cc1 | inactive | 
2 | COc1cc(/C=C/C(=O)CC(=O)/C=C/c2ccc(O)c(OC)c2)ccc1O |  | 2010 nM (active)
3 | CCCCC[C@H](O)CC(=O)CCc1ccc(O)c(OC)c1 | inactive | 
